Experimental data taken from PMC7862700, “An all-to-all approach to the identification of sequence-specific readers for epigenetic DNA modifications on cytosine”.

Experiments:
Assay in all cases: DAPPL (digital affinity profiling via proximity ligation, sequencing); 10 mM Tris-HCl pH 7.5, 50 mM NaCl, 1 mM DTT, 4% glycerol, room temperature, 30 min; GST-TFs on glutathione beads, 16-mer random dsDNA library, 0.1% formaldehyde crosslink after washing; high values mean tight binding
Settings in all cases: protein: recombinant; tags: N-terminal GST; dsDNA, one strand shown
FLI1 = molecular target: T1, FLI1 (Homo sapiens, UniProt Q01543 1-452)
T1 sequence: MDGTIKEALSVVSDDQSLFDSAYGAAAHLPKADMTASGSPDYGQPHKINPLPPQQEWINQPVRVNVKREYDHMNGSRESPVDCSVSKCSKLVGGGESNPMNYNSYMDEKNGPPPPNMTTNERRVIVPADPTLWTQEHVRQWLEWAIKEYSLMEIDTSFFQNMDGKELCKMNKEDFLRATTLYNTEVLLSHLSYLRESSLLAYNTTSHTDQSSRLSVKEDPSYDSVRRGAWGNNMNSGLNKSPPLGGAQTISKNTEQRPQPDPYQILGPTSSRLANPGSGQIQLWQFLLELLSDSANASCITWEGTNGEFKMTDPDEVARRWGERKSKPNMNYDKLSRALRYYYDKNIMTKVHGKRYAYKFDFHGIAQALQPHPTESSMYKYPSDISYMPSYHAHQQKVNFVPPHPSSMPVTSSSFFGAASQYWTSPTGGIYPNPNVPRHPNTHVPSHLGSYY
Outline: (§1)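 Yeast served to express human transcription factors as GST fusions, which were then captured on glutathione beads and labelled with DNA barcodes. Pooled with a tag-only sample, they were incubated with 200 nmole of a 16-mer random double-stranded DNA library for 30 min at room temperature in Tris/NaCl/DTT/glycerol buffer, washed, crosslinked with 0.1% formaldehyde, ligated by proximity, amplified by PCR and sequenced. Dividing each hexamer's read frequency for a factor by its frequency for the tag-only sample gives the binding signal.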

ERG = molecular target: T2, ERG (Homo sapiens, UniProt P11308 1-479)
T2 sequence: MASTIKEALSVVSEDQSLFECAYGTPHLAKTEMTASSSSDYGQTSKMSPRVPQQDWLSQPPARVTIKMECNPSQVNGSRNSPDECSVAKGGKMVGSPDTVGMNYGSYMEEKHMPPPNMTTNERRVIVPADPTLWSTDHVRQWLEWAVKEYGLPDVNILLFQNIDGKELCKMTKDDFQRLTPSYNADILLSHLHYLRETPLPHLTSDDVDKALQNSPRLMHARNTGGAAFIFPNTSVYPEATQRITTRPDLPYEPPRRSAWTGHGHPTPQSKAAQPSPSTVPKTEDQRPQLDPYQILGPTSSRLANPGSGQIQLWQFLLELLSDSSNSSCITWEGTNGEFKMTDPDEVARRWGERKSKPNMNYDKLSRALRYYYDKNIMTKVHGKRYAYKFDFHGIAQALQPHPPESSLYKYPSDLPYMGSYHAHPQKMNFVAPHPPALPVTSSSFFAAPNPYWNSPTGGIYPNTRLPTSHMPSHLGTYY
Outline: as §1

EHF = molecular target: T3, EHF (Homo sapiens, UniProt Q9NZC4 1-300)
T3 sequence: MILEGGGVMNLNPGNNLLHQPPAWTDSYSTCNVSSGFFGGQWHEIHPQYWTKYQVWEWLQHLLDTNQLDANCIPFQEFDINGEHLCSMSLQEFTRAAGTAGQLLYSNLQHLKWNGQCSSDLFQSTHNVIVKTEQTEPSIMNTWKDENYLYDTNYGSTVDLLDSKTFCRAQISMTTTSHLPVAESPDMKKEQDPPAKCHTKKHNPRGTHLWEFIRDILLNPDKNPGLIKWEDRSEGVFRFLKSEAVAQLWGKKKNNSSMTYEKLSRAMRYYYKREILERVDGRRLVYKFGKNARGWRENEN
Outline: as §1

ELK3 = molecular target: T4, ELK3 (Homo sapiens, UniProt P41970 1-407)
T4 sequence: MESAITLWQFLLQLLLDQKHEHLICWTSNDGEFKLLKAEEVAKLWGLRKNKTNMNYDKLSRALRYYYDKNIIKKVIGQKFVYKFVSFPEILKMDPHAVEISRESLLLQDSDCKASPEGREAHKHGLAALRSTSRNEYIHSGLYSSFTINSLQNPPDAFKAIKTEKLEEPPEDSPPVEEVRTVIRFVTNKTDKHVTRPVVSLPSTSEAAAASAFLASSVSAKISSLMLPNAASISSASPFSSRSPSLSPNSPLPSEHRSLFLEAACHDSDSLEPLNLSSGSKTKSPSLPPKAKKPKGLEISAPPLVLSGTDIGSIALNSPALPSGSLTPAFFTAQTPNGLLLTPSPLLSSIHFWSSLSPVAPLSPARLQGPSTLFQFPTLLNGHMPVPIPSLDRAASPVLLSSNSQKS
Outline: as §1

SPIC = molecular target: T5, SPIC (Homo sapiens, UniProt Q8N5J4 1-248)
T5 sequence: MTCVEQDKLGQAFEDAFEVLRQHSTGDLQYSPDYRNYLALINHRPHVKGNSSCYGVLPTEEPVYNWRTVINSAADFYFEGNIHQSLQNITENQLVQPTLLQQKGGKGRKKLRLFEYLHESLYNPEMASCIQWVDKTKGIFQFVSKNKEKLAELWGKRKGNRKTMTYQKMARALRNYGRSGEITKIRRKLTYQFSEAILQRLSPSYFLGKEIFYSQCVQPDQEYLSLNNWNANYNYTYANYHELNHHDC
Outline: as §1

ELF4 = ELF4 (Homo sapiens, UniProt Q99607 1-663)
Sequence of ELF4 (Q99607 whole entry): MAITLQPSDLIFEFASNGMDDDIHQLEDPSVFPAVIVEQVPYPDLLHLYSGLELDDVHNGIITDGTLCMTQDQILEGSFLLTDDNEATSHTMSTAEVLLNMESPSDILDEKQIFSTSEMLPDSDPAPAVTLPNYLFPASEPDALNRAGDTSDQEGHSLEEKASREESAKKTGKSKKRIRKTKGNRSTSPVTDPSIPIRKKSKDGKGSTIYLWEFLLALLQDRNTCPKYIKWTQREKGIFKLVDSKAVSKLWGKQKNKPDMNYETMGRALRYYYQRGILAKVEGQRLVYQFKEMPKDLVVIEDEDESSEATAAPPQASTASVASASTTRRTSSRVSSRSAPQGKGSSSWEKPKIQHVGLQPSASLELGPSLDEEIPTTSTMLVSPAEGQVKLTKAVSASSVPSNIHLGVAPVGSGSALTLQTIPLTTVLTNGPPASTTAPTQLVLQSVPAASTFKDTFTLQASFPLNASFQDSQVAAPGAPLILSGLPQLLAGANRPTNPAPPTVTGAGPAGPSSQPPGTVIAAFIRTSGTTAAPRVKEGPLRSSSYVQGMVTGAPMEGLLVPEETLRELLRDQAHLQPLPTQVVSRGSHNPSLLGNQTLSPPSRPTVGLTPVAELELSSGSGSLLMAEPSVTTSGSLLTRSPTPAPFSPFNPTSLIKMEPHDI
Outline: as §1

ELK4 = molecular target: T6, ELK4 (Homo sapiens, UniProt P28324-2 1-405)
T6 sequence: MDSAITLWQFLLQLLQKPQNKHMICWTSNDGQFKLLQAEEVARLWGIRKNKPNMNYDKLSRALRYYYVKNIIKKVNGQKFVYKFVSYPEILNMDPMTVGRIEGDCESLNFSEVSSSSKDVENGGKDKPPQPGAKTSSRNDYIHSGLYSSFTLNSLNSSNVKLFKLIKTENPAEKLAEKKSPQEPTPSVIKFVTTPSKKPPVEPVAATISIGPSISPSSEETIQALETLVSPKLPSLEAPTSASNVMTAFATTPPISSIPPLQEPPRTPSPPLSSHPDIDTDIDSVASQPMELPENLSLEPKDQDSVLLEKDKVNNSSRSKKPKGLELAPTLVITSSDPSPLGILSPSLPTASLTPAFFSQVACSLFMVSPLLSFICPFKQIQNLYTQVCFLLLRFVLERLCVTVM
Outline: as §1

ELF3 = molecular target: T7, ELF3 (Homo sapiens, UniProt P78545 1-371)
T7 sequence: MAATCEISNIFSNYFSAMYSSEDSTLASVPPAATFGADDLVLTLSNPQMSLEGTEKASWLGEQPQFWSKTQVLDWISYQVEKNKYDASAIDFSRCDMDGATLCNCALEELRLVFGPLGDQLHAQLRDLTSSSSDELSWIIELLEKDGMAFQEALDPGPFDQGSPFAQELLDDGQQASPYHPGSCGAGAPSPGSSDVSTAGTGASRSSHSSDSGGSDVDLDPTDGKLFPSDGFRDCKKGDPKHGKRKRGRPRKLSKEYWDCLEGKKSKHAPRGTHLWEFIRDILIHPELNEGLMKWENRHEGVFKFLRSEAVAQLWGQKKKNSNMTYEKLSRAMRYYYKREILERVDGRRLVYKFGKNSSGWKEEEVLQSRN
Outline: as §1

ETV1 = ETV1 (Homo sapiens, UniProt P50549 1-477)
Sequence of ETV1 (P50549 whole entry): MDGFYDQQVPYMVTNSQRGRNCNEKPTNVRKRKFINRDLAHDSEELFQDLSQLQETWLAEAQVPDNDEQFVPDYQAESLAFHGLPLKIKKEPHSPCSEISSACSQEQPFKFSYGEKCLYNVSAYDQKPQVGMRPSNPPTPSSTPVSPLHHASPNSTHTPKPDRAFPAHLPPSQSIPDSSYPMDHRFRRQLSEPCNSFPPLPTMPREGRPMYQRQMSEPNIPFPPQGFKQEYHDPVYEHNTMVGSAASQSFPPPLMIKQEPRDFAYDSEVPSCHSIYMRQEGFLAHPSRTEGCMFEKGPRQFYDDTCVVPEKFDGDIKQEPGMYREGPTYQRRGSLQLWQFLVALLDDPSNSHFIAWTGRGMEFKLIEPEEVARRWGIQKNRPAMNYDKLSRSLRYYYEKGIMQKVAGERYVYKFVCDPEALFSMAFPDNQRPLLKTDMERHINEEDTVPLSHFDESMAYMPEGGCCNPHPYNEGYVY
Outline: as §1

ERF = molecular target: T8, ERF (Homo sapiens, UniProt P50548 1-548)
T8 sequence: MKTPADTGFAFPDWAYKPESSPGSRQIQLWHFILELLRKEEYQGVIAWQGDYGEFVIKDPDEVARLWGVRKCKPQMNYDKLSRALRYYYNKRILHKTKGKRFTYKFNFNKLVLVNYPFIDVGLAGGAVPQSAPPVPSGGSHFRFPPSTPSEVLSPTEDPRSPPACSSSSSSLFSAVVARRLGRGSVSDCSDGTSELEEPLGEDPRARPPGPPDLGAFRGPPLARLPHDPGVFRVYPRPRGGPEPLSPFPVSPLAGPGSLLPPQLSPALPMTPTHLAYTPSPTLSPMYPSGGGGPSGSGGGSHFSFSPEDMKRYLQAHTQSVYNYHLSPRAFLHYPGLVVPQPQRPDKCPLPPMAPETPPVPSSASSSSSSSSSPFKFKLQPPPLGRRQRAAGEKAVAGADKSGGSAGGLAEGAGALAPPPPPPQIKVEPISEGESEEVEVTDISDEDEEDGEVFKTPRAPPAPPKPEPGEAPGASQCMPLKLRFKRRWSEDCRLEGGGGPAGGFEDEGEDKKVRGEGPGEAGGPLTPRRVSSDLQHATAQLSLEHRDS
Outline: as §1

ETV7 = molecular target: T9, ETV7 (Homo sapiens, UniProt Q9Y603 1-341)
T9 sequence: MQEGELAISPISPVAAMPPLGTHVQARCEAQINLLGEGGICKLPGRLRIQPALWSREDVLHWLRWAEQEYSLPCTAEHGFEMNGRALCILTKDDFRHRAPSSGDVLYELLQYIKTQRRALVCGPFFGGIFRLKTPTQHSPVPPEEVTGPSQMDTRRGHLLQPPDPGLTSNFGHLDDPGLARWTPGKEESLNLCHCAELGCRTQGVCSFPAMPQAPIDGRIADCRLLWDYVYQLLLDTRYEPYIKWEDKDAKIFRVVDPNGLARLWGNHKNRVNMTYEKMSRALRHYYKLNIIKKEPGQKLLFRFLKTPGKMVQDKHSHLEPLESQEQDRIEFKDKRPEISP
Outline: as §1

ETV6 = ETV6 (Homo sapiens, UniProt P41212 1-452)
Sequence of ETV6 (P41212 whole entry): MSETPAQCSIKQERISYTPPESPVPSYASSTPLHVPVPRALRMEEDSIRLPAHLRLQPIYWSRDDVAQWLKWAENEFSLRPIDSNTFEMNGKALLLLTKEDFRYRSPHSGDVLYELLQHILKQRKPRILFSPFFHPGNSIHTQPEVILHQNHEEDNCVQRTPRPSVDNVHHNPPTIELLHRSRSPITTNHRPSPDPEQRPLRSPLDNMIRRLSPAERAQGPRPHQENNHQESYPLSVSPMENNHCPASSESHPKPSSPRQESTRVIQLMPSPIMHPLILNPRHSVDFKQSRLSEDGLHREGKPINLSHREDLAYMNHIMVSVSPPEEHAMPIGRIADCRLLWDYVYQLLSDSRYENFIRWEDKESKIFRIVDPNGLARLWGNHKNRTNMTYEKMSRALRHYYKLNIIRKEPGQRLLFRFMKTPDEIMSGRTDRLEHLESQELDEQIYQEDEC
Outline: as §1

Sequence: GTCACG
- binding signal (FLI1): 1.09 fold enrichment (6-mer frequency, TF over GST control)
- binding signal (ERG): 1.06 fold enrichment (6-mer frequency, TF over GST control)
- binding signal (EHF): 1.07 fold enrichment (6-mer frequency, TF over GST control)
- binding signal (ELK3): 1.02 fold enrichment (6-mer frequency, TF over GST control)
- binding signal (SPIC): 1.04 fold enrichment (6-mer frequency, TF over GST control)
- binding signal (ELF4): 1.07 fold enrichment (6-mer frequency, TF over GST control)
- binding signal (ELK4): 1.08 fold enrichment (6-mer frequency, TF over GST control)
- binding signal (ELF3): 1.02 fold enrichment (6-mer frequency, TF over GST control)
- binding signal (ETV1): 1.1 fold enrichment (6-mer frequency, TF over GST control)
- binding signal (ERF): 1.08 fold enrichment (6-mer frequency, TF over GST control)
- binding signal (ETV7): 1.04 fold enrichment (6-mer frequency, TF over GST control)
- binding signal (ETV6): 1.04 fold enrichment (6-mer frequency, TF over GST control)
